# Sampled rows, rich in hits. Any-hit rate of the full collection: about 6.9%.
# ASM inhibitor – Inhibitors of Secretory Acid Sphingomyelinase (S-ASM): qHTS; Sphingomyelin phosphodiesterase (Homo sapiens), P17405; placental ASM, HMU-PC fluorogenic substrate, 60 min; Potency, µM (top dose mostly 57.5 µM), without a hit: top-dose activity change, negative = inhibition, most hits filed as inhibitors; 340,000 tested, 0.006% active; AID 504937, 2011; further: potency means the concentration at half of the fitted maximal effect
# Target sequence (P17405 47-631 limits assumed): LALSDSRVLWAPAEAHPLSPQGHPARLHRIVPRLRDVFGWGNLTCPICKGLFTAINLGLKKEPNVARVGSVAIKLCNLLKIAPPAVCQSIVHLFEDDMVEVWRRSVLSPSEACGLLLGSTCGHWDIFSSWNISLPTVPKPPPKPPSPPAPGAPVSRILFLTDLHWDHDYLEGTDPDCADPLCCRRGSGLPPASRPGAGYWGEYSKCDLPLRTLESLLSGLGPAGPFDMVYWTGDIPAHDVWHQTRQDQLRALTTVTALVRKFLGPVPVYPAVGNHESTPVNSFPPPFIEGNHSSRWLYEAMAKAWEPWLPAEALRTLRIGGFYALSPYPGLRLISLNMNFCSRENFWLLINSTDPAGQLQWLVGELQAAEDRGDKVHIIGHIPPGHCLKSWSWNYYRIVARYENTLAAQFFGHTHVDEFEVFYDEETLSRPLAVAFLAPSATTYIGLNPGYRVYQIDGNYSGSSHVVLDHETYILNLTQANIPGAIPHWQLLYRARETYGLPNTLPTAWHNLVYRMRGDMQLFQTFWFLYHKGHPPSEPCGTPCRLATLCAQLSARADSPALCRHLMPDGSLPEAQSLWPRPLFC
#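 Human placenta-derived ASM enzyme was preincubated with compound for 10 minutes at room temperature, then given fluorogenic substrate HMU-PC0 (9 uM final) for 60 minutes at 37 °C; a pH 10 stop preceded fluorescence reading at Ex 386/Em 447 nm.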
# Giardia killer – Small Molecules that selectively kill Giardia lamblia: qHTS | Giardia lamblia trophozoite viability | activity change, % at 7.66 µM, hits read low | 340,000 tested, 0.15% active | AID 540267, 2011; in the data active means activity change below about -80%; inconclusive means between about -30% and that limit;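 further: parasites exposed to compound for two days anaerobically before the ATP read; on the % scale 0 is the no-effect control and ±100 the full control effect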
#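 Compounds were tested on trophozoites seeded at 100 cells/well and held 48 hrs at 37 deg C anaerobically. An ATP-based luminescent kit measured the remaining live cells.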
# KB-V1 cytotox – qHTS assay for MDR1-selective chemotherapeutics: Primary screen using the drug-selected MDR subline cells KB-V1; 400,000 tested, 3.4% active; KB-V1 MDR cells viability, CellTiter-Glo, 72 h; Potency, µM (titrated, usually from 46.1 µM), hits mostly cytotoxic; AID 1347076, 2019; further: potency means the concentration at half of the fitted maximal effect; on the % scale 0 is the no-effect control and ±100 the full control effect; nearly all actives have a fitted effect of over 60% in size
#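 Readout: CellTiter-Glo luminescence, 10 min after addition. Cells: KB-V1 MDR subline, 72 h at 37 degrees C with compound. Analysis: corrected, normalized data fitted to concentration-effect curves.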
# MCF10A rerep – A quantitative high throughput screen for small molecules that induce DNA re-replication in MCF 10a normal breast cells. Potency, µM (top dose mostly 46.1 µM), for inactives: top-dose activity, positive = re-replication, most hits filed as activators. MCF 10A DNA re-replication, Hoechst nuclear intensity, 48 h. 350,000 tested, 2.9% active; further: potency means the concentration at half of the fitted maximal effect; % of control where 0% means no effect; nearly all actives have a fitted effect of over 50% in size
# SW480 rerep – A quantitative high throughput screen for small molecules that induce DNA re-replication in SW480 colon adenocarcinoma cells; 340,000 tested, 1.8% active; SW480 DNA re-replication, Hoechst DNA content imaging, 48 h; Potency, µM (series often up to 46.1 µM), without a hit: at the highest dose re-replication activation, hits mostly activators; further: potency means the concentration at half of the fitted maximal effect; % of control where 0% means no effect; nearly all actives have a fitted effect of over 55% in size
#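 Quantitative HTS format with DMSO vehicle controls; 48 hr drug incubation at 37 C, then 40 min Hoechst staining and scanning imager measurement at 405 nm excitation.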
# KB-3-1 tox – qHTS assay for MDR1-selective chemotherapeutics: Primary screen using the parental adenocarcinoma cell KB-3-1. KB-3-1 viability, CellTiter-Glo ATP luminescence, 72 h. Potency, µM (series often up to 46.1 µM), actives largely listed as cytotoxic. 400,000 tested, 1.4% active. AID 1347075, 2019; further: potency means the concentration at half of the fitted maximal effect; on the % scale 0 is the no-effect control and ±100 the full control effect; nearly all actives have a fitted effect of over 60% in size
#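 Screening of KB-3-1 cells (DMEM, 10% FBS, phenol-red free) ran from lowest to highest compound concentration; after 72 h at 37 °C viability was read luminescently and curves fitted.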
# * hit, by the source's call; i = inactive; u = inconclusive; x = no result shown; ! = repeats disagree; [ ] = dose if it differs, or a comment. Unless noted, the call rests on the fitted dose curve; in most records, active means well fitted curve in the direction sought with a large enough effect; inconclusive means small, poorly fitted or top-dose-only effect, or another doubt; inactive means no such curve, though single readings can be large; an effect the other way counts as inactive or inconclusive.
SMILES,ASM inhibitor,Giardia killer,KB-V1 cytotox,MCF10A rerep,SW480 rerep,KB-3-1 tox
CCC12CN3CC(CC)(CN(C1)C3c1ccccn1)C2=O (stereo not given),x,x,i,x,x,i
COc1ccccc1NC(=O)COC(=O)c1cn(C)c2ccccc12,-3%,3,9.2µM*,9%,-5%,i
O=[N+]([O-])c1ccc(Sc2nc3ccccc3o2)c([N+](=O)[O-])c1,0%,9,u,12µM*,4.1µM*,i
ClCCN(CCCl)c1ccc(-n2cnc3c(Cl)ncnc32)cc1,0%,-8,i,2.9µM*,8.2µM*,u
COc1cc(OC)c(/C=C2\C(=O)Nc3ccccc32)c(OC)c1,-22%,6,8.2µM*,5.2µM*,12µM*,4.1µM*
NCC(=O)c1ccc(Br)cc1,x,x,i,x,x,i
C=C(C)[C@@H]1CC[C@]2(C(=O)O)CC[C@]3(C)C(CCC4[C@@]5(C)CC[C@H](O)C(C)(C)C5CC[C@]43C)C12 (stereo not given in full),-2%,2,i,u,u,u
CCCCCn1c(=O)c(C(=O)Nc2ccccc2)c(O)c2ccccc21,43%,19,i,12%,1%,i
Cc1ccc(-n2c(-c3cccs3)nc3ccccc3c2=O)cc1,-1%,-15,23µM*,11%,-5%,i
C#CC(C)(O)CC (stereo not given),x,x,x,11%,0%,x
CCCCn1c(=O)c(C(=O)Nc2ccccn2)c(O)c2ccccc21,-4%,-13,i,6%,-43%,10µM*
O=C(O)COc1ccc(Br)cc1C(c1c(C(=O)O)[nH]c2ccccc12)c1c(C(=O)O)[nH]c2ccccc12,3%,8,i,u,-32%,i
Cc1oc(-c2cccs2)nc1CSCC(=O)N1CCC2(CC1)OCCO2,-1%,5,10µM*,-8%,-9%,i
COC1CC(O[C@H]2/C(C)=C/CC3CC(C[C@]4(CCC(C)C(C5CCCCC5)O4)O3)OC(=O)[C@H]3C=C(C)/C(=N/O)C4OC/C(=C\C=C\[C@@H]2C)[C@@]43O)OC(C)C1O (stereo not given in full),x,x,x,u,8%,x
C/C=C(\C)C(=O)N[C@@H](c1ccccc1)[C@@H](O)C(=O)O[C@H]1C[C@@]2(O)[C@@H](OC(=O)c3ccccc3)C3[C@](C)(C(=O)[C@H](OC(C)=O)C(=C1C)C2(C)C)[C@H](O)C[C@H]1OC[C@@]31OC(C)=O (stereo not given in full),-3%,u,u,0.23µM*,1.5µM*,0.0073µM*
Cc1cccc(C)c1-n1nnnc1C(c1ccccc1OC(F)(F)F)N1CCC(n2c(=O)[nH]c3ccccc32)CC1 (stereo not given),x,x,i,x,x,23µM*
Cc1ccc(C(C)C)c(OCCn2c(=O)oc3ccccc32)c1,-22%,36,u,u,u,i
COC(=O)c1ccc(NC(=O)c2cccn(Cc3ccccc3C)c2=O)cc1,x,x,u,x,x,i
O=C(Oc1ccc2cc(Br)ccc2c1)N1CCCCCC1,x,x,x,u,0%,x
CCOC(=O)c1ccc(-[n+]2c(-c3ccccc3)cc(-c3ccccc3)cc2-c2ccccc2)cc1,0%,17,i,u,u,i
COc1ccccc1-n1c(O)c(C=Nc2c(C)n(C)n(-c3ccccc3)c2=O)c(=O)[nH]c1=O,8%,13,i,u,23µM*,i
CN1CCC[C@@H]1c1cccnc1,x,x,x,-6%,-14%,x
O=c1[nH]c2ccccc2n1C1CCN(C(c2cccc3ccccc23)c2nnnn2Cc2ccccc2)CC1 (stereo not given),x,x,i,x,x,u
CN(C)C(=O)Oc1ccc(OC(=O)N(C)C)cc1,6%,-17,i,u,2%[9.22 µM],i
c1ccc2c(c1)cc1ccc3cccc4ccc2c1c34,i,-11,i,u,21µM*,i
SMILES,ASM inhibitor,Giardia killer,KB-V1 cytotox,MCF10A rerep,SW480 rerep,KB-3-1 tox
CCOC(=O)[C@]12Cc3cc(OC)ccc3[C@H]1N(CCC(=O)OC)C(=O)c1cc(OC)ccc12,x,x,u,x,x,5.2µM*
Cc1c(N=Nc2c(O)n(Cc3ccccc3)c(=O)[nH]c2=O)c(=O)n(-c2ccccc2)n1C,-4%,34,3.7µM*,20%,u,i
CC(=O)C1C(N2CC2)CC2C3CCC4=CC(=O)CCC4(C)C3CCC21C (stereo not given),6%,-2,u,16µM*,u,u
O=C1CCCCC1CN1CCCCC1 (stereo not given),x,x,x,-4%,0%,x
C=CC[C@@H](CC/C=C/C=C/CC/C=C\[C@@H]1CSC([C@@H]2C[C@@H]2C)=N1)OC,2%,39,i,0.73µM*,1.2µM*,i
CCOc1cccc(=NC2CCCCC2)c2c(C)n(C)c(C)c12,-26%,-14,u,-1%,3%[9.22 µM],18µM*
Cc1noc(C)c1C(=O)N1CCC2(CC1)Oc1ccc(F)cc1C(=O)C21CC(c2ccc(Cl)cc2)=NO1 (stereo not given),-1%,-16,i,4%,u,i
Cn1nc(-c2ccc(OCC(=O)N3CCN(Cc4ccccc4)CC3)cc2)c2ccccc2c1=O,0%,21,0.65µM*!,16%,9%,5.8µM*!
c1cc2c(cc1CCNC1C3CC4CC(C3)CC1C4)OCO2 (stereo not given),1%,-9,21µM*,9%,-5%,i
Cc1ccc(C2(O)CC(C)N(C)CC2C)cc1 (stereo not given),-1%,3,i,1%,-6%,i
O=C(CSC1c2ccccc2-c2ccccc21)N/N=C/c1ccccc1O,100%,-2,5.2µM*,2.1µM*,u,u
C/C(=N\NC(N)=S)C12CC3CC(CC(C3)C1)C2,0%,7,i,7.3µM*,26µM*,i
COc1cccc(C(c2nnnn2Cc2ccccc2)N2CCC(n3c(=O)[nH]c4ccccc43)CC2)c1OC (stereo not given),x,x,18µM*,x,x,u
O=P1(Oc2ccccc2)CC=CC(COC(c2ccccc2)(c2ccccc2)c2ccccc2)O1 (stereo not given),x,-6,x,x,x,x
O=[N+]([O-])c1cc([As](=O)(O)c2ccc(O)c([N+](=O)[O-])c2)ccc1O,-2%,-83*,i,18%,8%,i
O=c1oc2ccccc2c(O)c1C(c1ccccn1)c1c(O)c2ccccc2oc1=O,-2%,-10,i,-3%,-7%,i
COc1ccc(OC)c(N=Cc2c(O)n(Cc3ccccc3)c(=S)[nH]c2=O)c1,19%,-1,i,u,29µM*,i
COc1ccc(-c2noc(=O)n2Cc2cc(C)ccc2C)cc1,-1%,13,u,16µM*,u,u

# Screening data from PubChem.
